Shown are actives, neighbours in structure and some others; about 2.7% of the full set was active somewhere.
HSP90 refold inh: HSP90 refolding inhibition in rabbit reticulocyte lysate. luciferase refolding luminescence, 3 h. inhibition, % at 5.6 µM. 0.91% of 290,000 active. AID 1789;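 active means inhibition above the screen-wide mean plus 3 SD, computed separately per campaign, cut at about 16% in these data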;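 further: 0% = DMSO wells and 100% = 60 µM geldanamycin wells; inhibitors lower the luminescence because luciferase stays unfolded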
SENP7 inh: inhibitors of human SENP7 protease. Q9BQF6. 1.5% of 330,000 active. recombinant SENP7, Z-RLRGG-aminoluciferin luminescence, 40 min. inhibition, % at 5 µM. AID 434973;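 active means inhibition above about 50% at the single test dose, limit read from the data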;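 further: plate controls were DMSO with enzyme for no effect and no enzyme buffer wells for full effect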
SENP8 block-1: blocks human SENP8 cleavage of Nedd8 substrate; 0.64% of 360,000 active; recombinant SENP8, Nedd8 substrate fluorescence; inhibition, % at 20 µM; in the data active means inhibition mostly above about 40%, no sharp cut-off; inactive means mostly below about 27%
SENP8 block-2: blocks the human protease SENP8; 1.2% of 330,000 active; AID 2540; purified SENP8, Z-RLRGG-aminoluciferin cleavage, luminescence; Q96LD8; inhibition, % at 10 µM; in the data active means inhibition above about 50%
SENP6 block: SENP6 protease inhibition. Q9GZR1. Recombinant SENP6 catalytic domain, aminoluciferin luminescence. inhibition, % at 10 µM. 1.8% of 330,000 active;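 active means inhibition above about 50% at the single tested dose, limit read from the data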;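 further: plate controls were DMSO wells with enzyme for no effect and DMSO wells lacking enzyme for full effect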
HSP90 confirm: HSP90 inhibition, confirmation assay | shares compounds with HSP90 refold inh | rabbit reticulocyte lysate, luciferase refolding luminescence, 3 h | inhibition, % at 5.9 µM | 64% of 2,300 active; in the data active means inhibition above about 18%;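 further: 0% = vehicle wells and 100% = reference inhibitor wells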
FLuc counter: firefly luciferase inhibition, HSP90 counter-screen; shares compounds with HSP90 refold inh; purified native firefly luciferase, luminescence; inhibition, % at 5.9 µM; 48% of 2,300 active;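 active means inhibition above the mean inhibition of all tested sample wells plus 3 SD, cut at about 10% in these data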;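 further: 0% = DMSO with luciferase and 100% = wells lacking luciferase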
Target sequence (P08659 whole entry, looked up): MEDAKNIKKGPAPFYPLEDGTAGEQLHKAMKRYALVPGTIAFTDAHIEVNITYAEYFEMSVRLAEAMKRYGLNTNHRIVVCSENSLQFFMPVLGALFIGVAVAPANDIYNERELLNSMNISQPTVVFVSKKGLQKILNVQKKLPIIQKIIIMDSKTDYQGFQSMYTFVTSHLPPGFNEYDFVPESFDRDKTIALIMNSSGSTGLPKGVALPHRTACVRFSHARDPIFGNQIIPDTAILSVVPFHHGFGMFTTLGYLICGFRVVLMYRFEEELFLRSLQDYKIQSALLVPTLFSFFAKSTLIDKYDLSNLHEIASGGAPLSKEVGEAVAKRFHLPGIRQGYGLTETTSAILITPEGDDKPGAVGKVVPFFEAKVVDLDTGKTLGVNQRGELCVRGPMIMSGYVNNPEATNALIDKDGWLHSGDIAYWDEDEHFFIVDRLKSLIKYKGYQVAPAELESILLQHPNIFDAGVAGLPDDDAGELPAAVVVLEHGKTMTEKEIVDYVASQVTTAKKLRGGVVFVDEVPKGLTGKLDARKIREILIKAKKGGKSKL
* = called active by the depositor; x = no result shown.

SMILES	HSP90 refold inh	SENP7 inh	SENP8 block-1	SENP8 block-2	SENP6 block	HSP90 confirm	FLuc counter
O=[N+]([O-])/C(=C\Nc1ccccc1)S(=O)(=O)c1ccccc1	18.1*	3.9	18.5	-3.4	-8.9	3.4	-2.8
Nc1nnc(-c2ccccc2[N+](=O)[O-])o1	30.1*	-7.8	-10.5	-10.1	9.9	-1.5	-9.0
O=S(=O)(Cc1ccccc1)NCc1cccnc1	1.1	3.1	-3.4	8.7	-7.1	x	x
O=C(N/N=C/c1ccc(-c2ccccc2Cl)o1)c1ccccc1	3.7	0.0	-312.0	-0.5	3.9	x	x
NS(=O)(=O)c1ccc(N=Nc2c(O)ccc3ccccc23)cc1	3.3	3.4	18.0	0.1	10.5	x	x
CCOC(=O)C(CCCP(=O)(c1ccccc1)c1ccccc1)(NC(C)=O)C(=O)OCC	23.4*	-1.8	22.7	-6.4	-17.2	-8.9	-11.9
O=C(NNC(=O)c1cccc(-n2cccc2)c1)c1ccc(F)cc1	x	-1.9	6.5	12.9	-14.3	x	x
COc1ccc(C(c2c(C)n(C)n(-c3ccccc3)c2=O)c2c(C)n(C)n(-c3ccccc3)c2=O)cc1OC	1.5	5.6	10.9	5.4	-15.0	x	x
CC(c1ccccc1)n1c(-c2cccs2)nc2c(c(=O)c3ccccc3n2C)c1=O (stereo not drawn)	25.2*	7.9	-66.1	-2.3	-8.5	-0.6	-12.1
Cc1ccc(NC(=O)Cc2ccc3c(c2)OCCO3)cc1S(=O)(=O)N1CCCCC1	27.1*	5.8	19.8	1.7	2.7	5.8	-0.1
COc1ccc(C(CC(=O)O)NC(C)=O)cc1OC (stereo not drawn)	18.0*	-7.2	14.0	-3.2	-2.8	4.4	-7.5
COC(=O)C1=C(CN2CCCc3ccccc32)NC(=O)NC1c1ccc(F)cc1 (stereo not drawn)	46.4*	-0.5	-42.8	-2.2	2.4	14.9	-9.9
O=C(O)Cn1ncc2ccccc2c1=O	3.6	-9.7	6.0	-5.0	-2.0	x	x
O=C(Nc1cccc(/C=C/c2nc3ccccc3c(=O)[nH]2)c1)c1ccccc1Cl	0.2	37.3	-104.7	-7.9	1.4	x	x
Cc1ccc(NC(=O)c2onc(C)c2Cl)cc1	-0.3	-8.0	18.0	-21.3	-6.5	x	x
CC(C)(C)n1ncc2c(=O)n(CC(=O)NCc3ccccc3)cnc21	21.2*	5.3	11.0	-3.8	-20.3	37.0*	33.7*
Cc1cc(N/N=C/c2c(O)ccc3ccccc23)nc(-c2ccccc2O)n1	1.2	7.8	-61.3	-0.5	-4.7	x	x
O=C(NCCc1ccccc1)c1ccccc1NC(=O)C1CCCCC1C(=O)O (stereo not drawn)	47.4*	-3.8	x	3.8	17.4	2.5	-9.1
Nc1nonc1-n1nnc(C(=O)N/N=C/c2ccccc2F)c1-c1cccs1	-1.1	2.4	-3.0	-3.7	-13.5	x	x
CC(C)(C)c1ccc(-c2nnc3sc(-c4ccccn4)nn23)cc1	40.0*	-7.1	-14.1	-2.7	-7.3	53.7*	25.9*
COc1ccc(OCC(O)COc2ccc(C(=O)O)cc2)cc1 (stereo not drawn)	-2.5	2.2	16.4	0.0	-3.6	x	x
O=C(N/N=C/c1ccc(O)cc1)c1ccc(NC(=O)c2ccccc2Br)cc1	19.9*	-5.1	-182.1	-7.1	-20.3	1.4	-5.2
COc1ccc(C(=O)O/N=C(\N)c2ccc(OC)c(OC)c2)c(OC)c1	-1.2	0.2	30.2	-8.1	3.8	x	x
CCOC(=O)CSc1nc2ccccc2c(=O)n1NC(=O)c1ccccc1	20.1*	-1.2	7.0	2.7	-3.7	0.6	-4.2
COc1ccc(C)cc1NC(=O)CCNS(=O)(=O)c1cccc2nonc12	4.2	9.5	17.4	-2.4	-15.1	x	x
SMILES	HSP90 refold inh	SENP7 inh	SENP8 block-1	SENP8 block-2	SENP6 block	HSP90 confirm	FLuc counter
COc1ccc(Cl)cc1C(=O)O/N=C(\N)c1ccccn1	0.6	15.5	20.1	-1.6	14.6	x	x
N#CCc1ccc(NC(=O)/C=C/c2ccc([N+](=O)[O-])o2)cc1	59.9*	x	19.6	x	x	9.0	-6.7
O=C(NC(=S)Nc1ccccc1[N+](=O)[O-])c1ccccc1	3.2	-15.0	17.6	-6.7	-20.6	x	x
Cc1nc(-c2noc(-c3cccc(Cl)c3)n2)c(C(F)(F)F)o1	21.4*	5.8	-54.6	-1.5	-1.2	0.9	-9.7
O=S(=O)(c1ccc(SCCOc2ccccc2Cl)nc1)N1CCCC1	x	2.9	7.3	2.3	4.2	x	x
O=S(N1CCCCC1)C12CC3CC(CC(C3)C1)C2 (stereo not drawn)	40.0*	-6.1	13.7	7.4	7.7	-2.9	-6.5
CCOC(=O)c1ccccc1NC(=O)c1ccc(N(C)S(C)(=O)=O)cc1	-0.2	0.1	-3.6	-1.5	7.0	x	x
CCCc1cc(C(=O)Nc2cccnc2Cl)no1	0.5	-0.2	16.4	-9.5	-22.4	x	x
O=C(COC(=O)c1ccc(Br)o1)NCc1ccc2c(c1)OCO2	x	-3.4	8.2	-5.7	2.0	x	x
C1CCN(c2nc3nonc3nc2N2CCCCC2)CC1	7.0	1.3	14.5	-2.6	-1.6	x	x
Cc1c(CC(=O)N[C@H](C(=O)O)C(C)C)c(=O)oc2cc3c(cc12)CCC(C)(C)O3	27.4*	-5.2	-273.3	-7.4	12.9	34.6*	14.2*
Cc1nc(NC(=O)c2ccc(OCC(C)C)cc2)sc1Cc1ccc2c(c1)OCO2	31.7*	3.9	-25.1	-1.9	13.5	7.3	-6.3
COc1ccc(CCNC(=O)COC(=O)c2cc(S(=O)(=O)NCc3ccccc3)ccc2O)cc1OC	-3.3	-3.8	-266.0	4.4	7.3	x	x
O=c1cc(-c2ccccc2)[nH][nH]1	40.4*	0.2	-22.1	1.6	-28.7	-9.0	-10.6
COc1ccc(C(=O)Nn2c(SCC(=O)c3ccc(Cl)cc3)nc3ccccc3c2=O)cc1	77.2*	4.9	0.0	6.4	7.0	52.7*	45.6*
CC(=O)N(CCN1CCOCC1)Cc1cc2cc3c(cc2nc1Cl)OCO3	23.9*	2.0	-2.7	1.9	10.7	-6.6	-7.5
Cc1ccc2c(c1)C(=O)C(=O)N2CCOc1ccccc1	21.3*	0.5	17.9	-4.1	-16.4	3.4	-25.6
Cc1ccc(-c2c[n+](CC(=O)Nc3nc(-c4ccc(F)cc4)cs3)c3n2CCC3)cc1	25.6*	2.3	29.1	-9.2	-38.5	18.8*	-3.1
N#Cc1cc(-c2ccccc2)cnc1Sc1ccccc1	0.7	-1.7	7.3	4.8	-0.6	x	x
CC(C)(C)c1ccc(-c2cc(-c3ccccc3O)[nH]n2)cc1	51.5*	35.4	12.3	37.3	48.2	60.4*	58.9*
CC(C)(C)C(=O)N1CCc2cc(-c3csc(N)n3)ccc21	56.6*	12.0	-18.1	4.7	34.7	75.5*	69.9*

Compound activity as filed in PubChem BioAssay.
